# Experimental data reported in ChEMBL document CHEMBL3988442, “University of Dundee, Small-Polar-MMV Screening Library” (2021).
# Values joined by “and” are separate entries in the source; they are usually repeats but may differ in a detail not shown here. Equal entries are not always repeated. In all, about 38,000 compounds went through this assay and about 1,200 (3.2%) showed an effect of 50% or more. The median lay at about -58%. The entries come from a sample that favours strong results as a whole.
# Test system: Plasmodium falciparum
# Assay: Calibr Malaria Delayed Death Assay SOP
# Type: functional, organism-based
# Design: scale not given: in the data most compounds retested in dose-response had high values
# Settings: concentration 4.99e-06 (unit not given; other assays of the set use mol/L)
Structure (SMILES),Percent Effect [%],Percent Effect (4.99 µM)
CC1(c2ccccc2)CCC(=O)N(CCN2CCOCC2)C1 (stereo unspecified),-51.4,–
Cc1ccc(-c2nc(CCNC(=O)C3CC(=O)N(C)C3)cs2)cc1 (stereo unspecified),-66.89,–
COc1ccc(-c2cccc3c2OC(CN)C3)cc1F (stereo unspecified),62.39,–
Cc1cc(C)c(CNC(=O)NCC2Cc3ccccc3O2)c(=O)[nH]1 (stereo unspecified),-144.1,–
COCCN1CCC(CNC(=O)C2(c3ccccc3)CCC2)C1 (stereo unspecified),-3.533,–
CS(=O)(=O)c1cncnc1C1CCCNC1.Cl (stereo unspecified),-139,–
NCC1Cc2cccc(-c3ccc(O)c(F)c3)c2O1 (stereo unspecified),82.73,–
CC(=O)c1cccc(-c2c[nH]c(C)n2)c1,-59.83,–
Cc1ccsc1C(O)CNC(=O)Cc1ccc(S(=O)(=O)C(C)C)cc1 (stereo unspecified),0.3509,–
Cc1ccc(C(=O)N2C[C@@H]3CCCO[C@@H]3[C@H](N(C)Cc3ccco3)C2)o1.O=C(O)C(F)(F)F,-32.67,–
CCOCCC(=O)N1CCN(CC(C)O)CC1 (stereo unspecified),-101.9,–
CCCN1CCC(CNC(=O)C2(c3cccc(C)c3)CC2)C1 (stereo unspecified),-64.24,–
COc1cccc2ccn(CC(=O)NC(C)C)c12,-78.35,–
COc1c(F)cc(-c2cccc3c2OC(CN)C3)cc1F (stereo unspecified),35.23,–
COCCn1cncc1CN1CCC(C(C)=O)(c2ccccc2)CC1,-24.83,–
CCc1nccn1C1CCCN(C(=O)c2cncn2-c2ccccc2)C1 (stereo unspecified),–,-131.8% and -127.1%
CN1CCC(c2cccc(Cc3ccccc3)n2)CC1,-0.8146,–
O=C(C1CCCN(Cc2ccccc2)C1)N1CCc2sccc2C1 (stereo unspecified),11.44,–
Cc1nc(-c2cccc(C(=O)O)c2)c[nH]1,-344.9,–
COc1cc(N2C[C@@H]3COC[C@@H](Cc4nc(C)no4)[C@@H]3C2)ncn1,-87.35,–
Cn1ncnc1CNC(=O)N(CCCO)C1CCc2ccccc21 (stereo unspecified),-16.9,–
O=S(=O)(NCC(O)c1ccc2c(c1)CCO2)c1ccccc1F (stereo unspecified),-109.3,–
CC1(c2ccccc2)CCCN(Cc2cncn2C2CCCC2)C1 (stereo unspecified),90.6,–
CC(=O)N1CCN(C(=O)NCCc2ccc(Cl)s2)CC1,-108.8,–
CCN1CCC(CNC(=O)C2(c3ccc(F)cc3)CC2)C1 (stereo unspecified),28.54,–
O=C(Cc1ccccc1)C1CCCN(Cc2cncn2C2CCCC2)C1 (stereo unspecified),56.54,–

Structure (SMILES),Percent Effect [%],Percent Effect (4.99 µM)
CC1CN(C(=O)Nc2cc(C(F)(F)F)c[nH]c2=O)CC(C)(C)O1 (stereo unspecified),-36.51,–
COc1cc(-c2cccc3c2OC(CN)C3)cc(OC)c1OC (stereo unspecified),46.68,–
COC1CCN(C(=O)C2CCCC2)CC(=O)N(C)c2ccccc21 (stereo unspecified),-134,–
CCC(=O)NC(c1ccc(C)cc1)c1cccc(S(C)(=O)=O)c1 (stereo unspecified),-119.8,–
Cc1ccc(N(CCC#N)C(=O)CCc2cscn2)cc1C,-62.62,–
CN1CCC(c2cccc(Cc3ccc(C(F)(F)F)cc3)n2)CC1,50.24,–
CCCN1CCC(CNC(=O)C2(c3ccccc3)CCC2)C1 (stereo unspecified),65.3,–
O=C(C1CCCN(Cc2cccnc2)C1)N1CCc2sccc2C1 (stereo unspecified),-120.1,–
COC[C@@]12CCO[C@@H]1CCN(C(=O)Cc1cccc(F)c1)C2,-44.15,–
CCN1CCO[C@@H]2CN(C(=O)NCc3ccccc3)CC[C@@H]2C1,-134.2,–
CC1(c2ccccc2)CCCN(C(=O)c2ccn3nnnc3c2)C1 (stereo unspecified),-91.8,–
O=C(CCc1ccco1)N1CCCN(Cc2cscn2)CC1,-137.4,–
CCNC(=O)c1c2c(N3CCN(C)CC3)ncnc2n2ccccc12,-74.14,–
COc1ncc(CN2CCC3(CCCN(CC4CCCCC4)C3)C2)cn1 (stereo unspecified),-65.28,–
Cc1cc2c(c(-c3cncc(C(=O)N4CCCC4)n3)c1)OC(CN)C2 (stereo unspecified),3.853,–
COCCn1cncc1CN1CCCC(C)(c2ccccc2)C1 (stereo unspecified),61.23,–
Cc1cc2c(c(-c3c[nH]c(C)n3)c1)OC(CN)C2 (stereo unspecified),79.27,–
O=C(O)C(F)(F)F.O=C(O)C(F)(F)F.O=C1N(Cc2cccnc2)CCC12CCCN(c1ncccn1)C2 (stereo unspecified),-131.5,–
Cc1cc(C)cc(C2(C(=O)NCC3CCN(CC(F)(F)F)C3)CC2)c1 (stereo unspecified),-75.87,–
COCCN1CCCC12CCN(Cc1cncn1C)CC2.O=C(O)C(F)(F)F.O=C(O)C(F)(F)F,-15.64,–
Cn1cc(N2CC3(CCN(Cc4cccnc4)CC3)OCC2=O)cn1.O=C(O)C(F)(F)F.O=C(O)C(F)(F)F,-71.74,–
CC1(c2ccccc2)CCCN(Cc2cncn2C2CC2)C1 (stereo unspecified),67,–
Fc1ccc(Cc2cccc(C3CCN(C4CCOCC4)CC3)n2)cc1,38.56,–
O=C(c1cccc(F)c1)N1CC[C@@H]2CN(c3ncccn3)CCO[C@@H]2C1,-63.21,–
COc1cc(-c2cccc3c2OC(CN)C3)ccc1O (stereo unspecified),37.76,–
